# PubChem BioAssay (EPA / NIEHS)
# Several values for one entry are separate records, joined by “and”; a condition that tells them apart may be missing. Equal entries are not always repeated. A structure can be active in one record and inactive in another. Activity calls are given as the source filed them. How the source made its calls: active means hit-call score of the fitted dose curve at least 0.9, where 1 is the maximum; inactive means score below 0.9.
# Assays:
# [1] = APR_HepG2_P-H2AX_72hr: Apredica 72-hour HepG2 Assay for H2AX Phosphorylation (AID 2282916); conditions: imaging, actives raise or lower the signal;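 further: phospho-histone H2A.x immunostain intensity per cell marking DNA damage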
# Outline: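 HepG2 human liver cells were exposed for 72 hr to compounds at 0.39–200 uM (10 concentrations, duplicate per plate) in 0.5% v/v DMSO. Fixed, permeabilized cells were immunolabeled for phospho-histone H2A.x with Hoechst 33342 and imaged by HCS fluorescence; bidirectional fit versus DMSO.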
# [2] = APR_HepG2_MitoMembPot_72hr: Apredica 72-hour HepG2 Assay for Mitochondrial Membrane Potential (AID 2282917); conditions: imaging, actives raise or lower the signal
# Outline: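 HepG2 cells exposed 72 h to compounds at 0.39–200 uM (0.5% v/v DMSO, duplicates); MitoTracker Red CMXRos 250 nM loaded 30 min before 3.7% formaldehyde fixation, imaged by HCS fluorescence. Bidirectional fit versus DMSO.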
# [3] = APR_HepG2_MitoticArrest_72hr: Apredica 72-hour HepG2 Assay for Mitotic Arrest (AID 2282918); conditions: high-content imaging, actives raise or lower the signal
# Outline: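 Read-out is phospho-histone H3 immunofluorescence with Hoechst nuclear segmentation, imaged at 20x. Human HepG2 liver cells received ten concentrations (0.39–200 uM, final DMSO 0.5% v/v) for 72 hr before fixation. Gain or loss of signal was fitted relative to DMSO.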
# [4] = APR_HepG2_MicrotubuleCSK_72hr: Apredica 72-hour HepG2 Assay for Microtubule CSK Stabilty (AID 2282919); conditions: HepG2 microtubule cytoskeleton, high-content imaging, actives raise or lower the signal
# Outline: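 HepG2 human liver cells were dosed for 72 h at ten concentrations from 0.39 to 200 uM in duplicate (0.5% v/v DMSO final). Fixed, permeabilized cells were immunostained for alpha-tubulin (Cy5) with a Hoechst counterstain and imaged at 20x.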
# [5] = APR_HepG2_StressKinase_72hr: Apredica 72-hour HepG2 Assay for Stress Kinase (AID 2282921); conditions: HepG2 stress kinase (phospho-c-Jun) imaging, actives raise or lower the signal
# Outline: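 Cells were exposed for 72 h to ten concentrations (0.39–200 uM, duplicate) at 0.5% v/v DMSO final, then fixed with 3.7% formaldehyde, permeabilized and immunostained for phospho-c-Jun (Cy3 secondary) with Hoechst nuclear counterstain.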
# [6] = APR_HepG2_StressKinase_24hr: Apredica 24-hour HepG2 Assay for Stress Kinase (AID 2282922); conditions: HepG2 stress kinase (phospho-c-Jun) imaging, actives raise or lower the signal
# Outline: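 HepG2 cells exposed 24 hr to compound at 0.39–200 uM (10 concentrations, duplicate), 0.5% v/v DMSO final. Fixed in 3.7% formaldehyde, permeabilized with Triton X-100, immunolabeled for phospho-c-Jun with Hoechst 33342; HCS fluorescence imaging, bidirectional fit versus DMSO.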
# [7] = APR_HepG2_MitoMass_72hr: Apredica 72-hour HepG2 Assay for Mitochondrial Mass (AID 2282924); conditions: high-content imaging, actives raise or lower the signal;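 further: MitoTracker Red CMXRos stain intensity per cell imaged as mitochondrial mass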
# Outline: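 HepG2 cells were exposed for 72 hr to compounds at 0.39–200 uM (ten concentrations, duplicate, 0.5% v/v DMSO final). Live cells were stained with 250 nM MitoTracker Red CMXRos for 30 min, then fixed in 3.7% formaldehyde and imaged by HCS fluorescence.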
# [8] = APR_HepG2_NuclearSize_72hr: Apredica 72-hour HepG2 Assay for Nuclear Size (AID 2282925); conditions: high-content imaging, actives raise or lower the signal
# Outline: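 HepG2 cells were exposed to compounds at ten concentrations from 0.39 to 200 uM (duplicate, 0.5% DMSO final) for 72 hr. After fixation in 3.7% formaldehyde, nuclei were stained with Hoechst 33342 (2 ug/mL) and imaged at 20x.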
# [9] = target: CCAAT/enhancer-binding protein beta (Homo sapiens) (UniProt P17676); experiment: ATG_C_EBP_CIS: Attagene CIS-FACTORIAL HepG2 Assay for human CCAAT/Enhancer Binding Protein (C/EBP) beta (AID 2282927); conditions: HepG2 Attagene cis-factorial transcription factor reporter; actives raise or lower the signal
# Chain of CCAAT/enhancer-binding protein beta (Homo sapiens) (P17676 whole entry, looked up, the tested form may be a part): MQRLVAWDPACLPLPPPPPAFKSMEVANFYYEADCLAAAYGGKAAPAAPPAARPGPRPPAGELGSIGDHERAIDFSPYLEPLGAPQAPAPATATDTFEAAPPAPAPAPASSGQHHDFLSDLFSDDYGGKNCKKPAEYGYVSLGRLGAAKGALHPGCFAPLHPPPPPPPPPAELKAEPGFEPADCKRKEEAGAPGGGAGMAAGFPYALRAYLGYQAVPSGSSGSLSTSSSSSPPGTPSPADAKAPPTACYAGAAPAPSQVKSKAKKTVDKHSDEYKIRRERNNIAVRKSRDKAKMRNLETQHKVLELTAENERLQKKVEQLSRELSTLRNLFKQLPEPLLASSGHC
# Outline: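 Chemical-treated HepG2 cells (24 h) bearing cis-regulated reporter constructs were processed for total RNA, then reverse transcription, PCR amplification, fluorescent primer extension and fragment analysis; gain- and loss-of-signal were fitted against DMSO.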
# [10] = ATG_CMV_CIS: Attagene CIS-FACTORIAL HepG2 Assay for human CMV (Internal Marker) (AID 2282928); conditions: HepG2 CMV promoter reporter, transcription factor profiling; actives raise or lower the signal;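 further: endpoint acts as a background internal control marker rather than a target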
# Outline: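 CMV internal-marker background readout in transiently transfected HepG2 cells bearing cis-regulated reporter units. Reporter mRNA is measured 24 h after dosing by RT-PCR and capillary electrophoresis, with bidirectional fitting against DMSO.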
# [11] = ATG_DR4_LXR_CIS: Attagene CIS-FACTORIAL HepG2 Assay for human Liver X Receptor (LXR), DR4 submotif (AID 2282929); conditions: HepG2 Attagene DR4 cis-reporter, mRNA transcription; actives raise or lower the signal
# Outline: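 Total RNA from 24 h-treated, MRTU-transfected HepG2 cells underwent reverse transcription, PCR, fluorescent primer extension and restriction digestion before capillary electrophoresis. Both increases and decreases in reporter signal were fitted against DMSO.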
# [12] = ATG_AP_1_CIS: Attagene CIS-FACTORIAL HepG2 Assay for human Activator Protein 1 (AP-1) (AID 2282931); conditions: HepG2 Attagene cis-factorial AP-1 reporter mRNA; actives raise or lower the signal
# Outline: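 HepG2, transient cis-reporter transfection; 24 h; readout RT-PCR/CE fluorescence; DMSO baseline, gain and loss fitted.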
# [13] = ATG_AP_2_CIS: Attagene CIS-FACTORIAL HepG2 Assay for human Activator Protein 2 (AP-2) (AID 2282932); conditions: HepG2 AP-2 cis-reporter, Attagene transcription factor profiling; actives raise or lower the signal
# Outline: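 HepG2 cells were transiently transfected with multiple cis-promoter reporter transcription units and dosed for 24 h. Reporter mRNA was measured by RT-PCR with capillary electrophoresis fluorescence; bidirectional fits relative to DMSO baseline.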
# [14] = ATG_BRE_CIS: Attagene CIS-FACTORIAL HepG2 Assay for human Bone Morphogenetic Protein (BMP) Response Element (BRE) (AID 2282933); conditions: HepG2 BMP response element reporter, Attagene transcription factor profiling; actives raise or lower the signal
# Outline: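 Multiplexed cis-reporter assay, HepG2, 24 h exposure. mRNA from reporter units quantified via RT-PCR/CE; DMSO baseline; bidirectional curve fit.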
# [15] = target: Transcription factor E2F1 (Homo sapiens) (UniProt Q01094); experiment: ATG_E2F_CIS: Attagene CIS-FACTORIAL HepG2 Assay for human E2F Transcription Factor 1 (AID 2282935); conditions: HepG2 Attagene cis-reporter, E2F reporter RNA transcripts; actives raise or lower the signal
# Chain of Transcription factor E2F1 (Homo sapiens) (Q01094 whole entry, looked up): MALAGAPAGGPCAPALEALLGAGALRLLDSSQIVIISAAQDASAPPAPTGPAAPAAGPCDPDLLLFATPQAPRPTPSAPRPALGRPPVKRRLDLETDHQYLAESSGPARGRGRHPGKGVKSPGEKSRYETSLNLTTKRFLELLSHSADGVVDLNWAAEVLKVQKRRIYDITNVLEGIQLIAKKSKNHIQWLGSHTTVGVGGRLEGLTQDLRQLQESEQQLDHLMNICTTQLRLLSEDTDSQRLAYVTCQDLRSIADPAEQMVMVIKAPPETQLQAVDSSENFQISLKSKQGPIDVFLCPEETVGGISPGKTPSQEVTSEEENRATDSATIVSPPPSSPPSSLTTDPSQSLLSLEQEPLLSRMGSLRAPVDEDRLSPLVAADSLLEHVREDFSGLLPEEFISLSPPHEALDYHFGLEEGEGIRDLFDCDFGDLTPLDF
# Outline: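 HepG2 cells transiently transfected with multiplexed cis-element reporter units, dosed for 24 h. Reporter mRNA measured by RT-PCR, 6-FAM primer-extension labeling, HpaI digestion and capillary electrophoresis; bidirectional fit versus DMSO baseline.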
# [16] = ATG_E_Box_CIS: Attagene CIS-FACTORIAL HepG2 Assay for human Enhancer Box (E-box) (AID 2282936); conditions: HepG2 E-box cis-reporter transcription, actives raise or lower the signal
# Outline: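 HepG2 cells transiently transfected with multiplexed cis-element reporter units sensing endogenous transcription factor activity; 24 h compound exposure. Reporter mRNA measured by RT-PCR, 6-FAM primer extension, HpaI digestion and capillary electrophoresis; bidirectional fit versus DMSO.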
# [17] = ATG_M_61_CIS: Attagene CIS-FACTORIAL HepG2 Assay for M61 Transcription Factor (Internal Marker) (AID 2282937); conditions: HepG2 Attagene CIS-FACTORIAL M61 internal marker reporter; actives raise or lower the signal
# Outline: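 Transfect HepG2 with MRTUs; dose 24 h; isolate RNA; reverse-transcribe with DNase I treatment; PCR-amplify, FAM-label and cut with HpaI for 2 h at 37 C; resolve by CE. Bidirectional fitting against DMSO.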
# [18] = target: Aryl hydrocarbon receptor (Homo sapiens) (UniProt P35869); experiment: ATG_Ahr_CIS: Attagene CIS-FACTORIAL HepG2 Assay for human Aryl Hydrocarbon Receptor (Ahr) (AID 2282930); conditions: HepG2 AhR cis-factorial reporter transcription; actives raise or lower the signal
# Chain of Aryl hydrocarbon receptor (Homo sapiens) (P35869 whole entry, looked up): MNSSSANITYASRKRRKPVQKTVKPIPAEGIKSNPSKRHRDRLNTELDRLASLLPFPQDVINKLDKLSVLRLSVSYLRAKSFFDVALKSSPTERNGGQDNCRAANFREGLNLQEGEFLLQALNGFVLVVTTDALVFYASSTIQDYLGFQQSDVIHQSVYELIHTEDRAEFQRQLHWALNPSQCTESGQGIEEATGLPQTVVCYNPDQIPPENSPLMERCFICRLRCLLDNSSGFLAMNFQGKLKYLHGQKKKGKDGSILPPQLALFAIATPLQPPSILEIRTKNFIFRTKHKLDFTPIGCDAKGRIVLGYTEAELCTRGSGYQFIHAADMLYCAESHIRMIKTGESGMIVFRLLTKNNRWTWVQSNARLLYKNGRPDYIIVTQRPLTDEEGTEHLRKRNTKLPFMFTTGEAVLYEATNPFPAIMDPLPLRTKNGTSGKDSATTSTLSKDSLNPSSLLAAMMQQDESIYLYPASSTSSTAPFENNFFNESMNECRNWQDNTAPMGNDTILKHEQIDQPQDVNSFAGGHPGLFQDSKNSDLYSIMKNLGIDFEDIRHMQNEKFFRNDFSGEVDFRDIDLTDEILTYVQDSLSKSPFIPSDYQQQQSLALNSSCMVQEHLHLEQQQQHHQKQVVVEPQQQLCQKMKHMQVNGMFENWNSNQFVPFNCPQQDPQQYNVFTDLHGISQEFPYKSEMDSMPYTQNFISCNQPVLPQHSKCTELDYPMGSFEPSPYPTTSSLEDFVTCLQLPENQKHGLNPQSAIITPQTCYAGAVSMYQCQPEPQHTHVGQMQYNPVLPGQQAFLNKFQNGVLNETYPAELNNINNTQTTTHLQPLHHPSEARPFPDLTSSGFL
# Outline: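 Following 24 h of chemical dosing, transfected HepG2 liver cells with cis-driven reporter units were lysed for RNA; reporter mRNA was quantified via RT-PCR and capillary electrophoresis, and responses fitted bidirectionally from DMSO.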
# [19] = target: Retinoic acid receptor alpha (Homo sapiens) (UniProt P10276); experiment: ATG_DR5_RAR_CIS: Attagene CIS-FACTORIAL HepG2 Assay for human Retinoic Acid Receptor Alpha (RARE), DR5 submotif (AID 2282934); conditions: HepG2 Attagene cis-factorial RARE DR5 reporter, mRNA; actives raise or lower the signal
# Chain of Retinoic acid receptor alpha (Homo sapiens) (P10276 whole entry, looked up): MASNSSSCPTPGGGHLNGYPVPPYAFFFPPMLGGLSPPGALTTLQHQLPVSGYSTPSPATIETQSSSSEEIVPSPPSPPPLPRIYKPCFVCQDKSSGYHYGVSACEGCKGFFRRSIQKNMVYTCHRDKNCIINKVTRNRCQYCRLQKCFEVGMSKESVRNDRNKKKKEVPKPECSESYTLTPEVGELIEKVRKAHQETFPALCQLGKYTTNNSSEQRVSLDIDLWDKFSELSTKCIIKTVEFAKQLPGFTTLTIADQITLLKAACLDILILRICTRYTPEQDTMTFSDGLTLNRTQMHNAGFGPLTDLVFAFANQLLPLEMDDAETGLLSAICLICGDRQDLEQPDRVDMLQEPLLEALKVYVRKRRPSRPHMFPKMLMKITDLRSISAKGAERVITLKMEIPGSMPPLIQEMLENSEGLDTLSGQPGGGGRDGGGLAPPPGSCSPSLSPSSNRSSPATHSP
# Outline: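 Transfected HepG2 reporter cells are exposed to chemicals for 24 h. Then RNA is extracted and the DR5 element reporter transcript is measured by RT-PCR and capillary electrophoresis, with bidirectional curve fitting relative to DMSO.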
smiles,measurement,setting,value
COc1cc(-c2ccc(N)c(OC)c2)ccc1N,AC50,[1],24.8 µM (active)
same,outcome,[1],inactive
same,AC50,[2],14.3 µM (active)
same,outcome,[2],inactive
same,AC50,[3],24.8 µM (active)
same,outcome,[3],inactive
same,AC50,[4],42.1 µM (active)
same,outcome,[4],inactive
same,outcome,[5],inactive
same,outcome,[6],inactive
same,outcome,[7],inactive
same,outcome,[8],inactive
same,AC50,[9],14.8 µM (active) and 36.5 µM (active)
same,AC50,[10],10.5 µM (active) and 27.8 µM (active)
same,outcome,[11],inactive
same,outcome,[12],inactive
same,outcome,[13],inactive
same,outcome,[14],inactive
same,outcome,[15],inactive
same,AC50,[16],43.2 µM (active)
same,outcome,[16],inactive
same,outcome,[17],inactive
CC12CC1(C)C(=O)N(c1cc(Cl)cc(Cl)c1)C2=O (centres undefined),outcome,[1],inactive
same,outcome,[2],inactive
same,outcome,[3],inactive
same,outcome,[4],inactive
same,outcome,[5],inactive
same,outcome,[6],inactive
same,outcome,[7],inactive
same,outcome,[8],inactive
same,outcome,[9],inactive
same,outcome,[10],inactive
same,outcome,[11],inactive
same,outcome,[18],inactive
same,outcome,[12],inactive
same,outcome,[13],inactive
same,outcome,[14],inactive
same,outcome,[15],inactive
same,outcome,[16],inactive
same,outcome,[17],inactive
CCC(=O)C(CC(C)N(C)C)(c1ccccc1)c1ccccc1 (centres undefined),AC50,[1],73.5 µM (active)
same,outcome,[2],inactive
same,AC50,[3],75.6 µM (active)
same,AC50,[4],81.3 µM (active)
same,AC50,[5],78.9 µM (active)
same,outcome,[6],inactive
same,outcome,[7],inactive
same,outcome,[8],inactive
same,outcome,[9],inactive
same,outcome,[10],inactive
same,AC50,[11],92.4 µM (active)
same,outcome,[18],inactive
same,outcome,[12],inactive
same,outcome,[13],inactive
same,outcome,[14],inactive
same,outcome,[19],inactive
same,outcome,[15],inactive
same,AC50,[16],48.8 µM (active)
same,outcome,[17],inactive
